Reference: ChEMBL document CHEMBL1961873, “Compounds: GSK PKIS; Assays: Nanosyn kinase panel” (2012)

Legend:
[1] = target: T1, Serine/threonine-protein kinase D2 (Homo sapiens) (UniProt Q9BZL6); settings: at 1 µM;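 also: mean value of PRKD2 inhibition, from the GSK PKIS screening panel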
T1 sequence (whole entry): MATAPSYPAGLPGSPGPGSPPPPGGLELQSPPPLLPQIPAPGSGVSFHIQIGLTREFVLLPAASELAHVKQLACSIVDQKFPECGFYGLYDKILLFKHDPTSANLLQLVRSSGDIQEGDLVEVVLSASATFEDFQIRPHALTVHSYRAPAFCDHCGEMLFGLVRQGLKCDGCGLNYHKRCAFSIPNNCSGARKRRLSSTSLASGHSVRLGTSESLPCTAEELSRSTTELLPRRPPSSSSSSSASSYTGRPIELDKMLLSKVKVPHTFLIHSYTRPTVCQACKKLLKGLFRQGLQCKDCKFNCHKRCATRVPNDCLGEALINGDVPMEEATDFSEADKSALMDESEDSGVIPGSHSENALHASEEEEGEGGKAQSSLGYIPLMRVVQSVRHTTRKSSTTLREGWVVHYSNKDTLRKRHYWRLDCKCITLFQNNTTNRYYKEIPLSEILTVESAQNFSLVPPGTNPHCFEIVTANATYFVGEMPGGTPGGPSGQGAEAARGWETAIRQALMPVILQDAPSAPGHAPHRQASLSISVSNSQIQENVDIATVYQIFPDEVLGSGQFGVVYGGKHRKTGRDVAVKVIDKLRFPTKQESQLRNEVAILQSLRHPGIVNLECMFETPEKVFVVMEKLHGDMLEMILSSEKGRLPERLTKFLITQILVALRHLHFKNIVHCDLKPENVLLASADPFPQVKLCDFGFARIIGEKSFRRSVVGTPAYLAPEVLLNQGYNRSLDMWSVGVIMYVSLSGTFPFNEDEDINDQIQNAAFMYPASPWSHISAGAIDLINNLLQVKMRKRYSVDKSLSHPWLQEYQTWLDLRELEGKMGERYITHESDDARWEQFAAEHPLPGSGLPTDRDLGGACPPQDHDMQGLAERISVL

[2] = target: T2, Serine/threonine-protein kinase D3 (Homo sapiens) (UniProt O94806); settings: at 0.1 µM
T2 sequence (whole entry): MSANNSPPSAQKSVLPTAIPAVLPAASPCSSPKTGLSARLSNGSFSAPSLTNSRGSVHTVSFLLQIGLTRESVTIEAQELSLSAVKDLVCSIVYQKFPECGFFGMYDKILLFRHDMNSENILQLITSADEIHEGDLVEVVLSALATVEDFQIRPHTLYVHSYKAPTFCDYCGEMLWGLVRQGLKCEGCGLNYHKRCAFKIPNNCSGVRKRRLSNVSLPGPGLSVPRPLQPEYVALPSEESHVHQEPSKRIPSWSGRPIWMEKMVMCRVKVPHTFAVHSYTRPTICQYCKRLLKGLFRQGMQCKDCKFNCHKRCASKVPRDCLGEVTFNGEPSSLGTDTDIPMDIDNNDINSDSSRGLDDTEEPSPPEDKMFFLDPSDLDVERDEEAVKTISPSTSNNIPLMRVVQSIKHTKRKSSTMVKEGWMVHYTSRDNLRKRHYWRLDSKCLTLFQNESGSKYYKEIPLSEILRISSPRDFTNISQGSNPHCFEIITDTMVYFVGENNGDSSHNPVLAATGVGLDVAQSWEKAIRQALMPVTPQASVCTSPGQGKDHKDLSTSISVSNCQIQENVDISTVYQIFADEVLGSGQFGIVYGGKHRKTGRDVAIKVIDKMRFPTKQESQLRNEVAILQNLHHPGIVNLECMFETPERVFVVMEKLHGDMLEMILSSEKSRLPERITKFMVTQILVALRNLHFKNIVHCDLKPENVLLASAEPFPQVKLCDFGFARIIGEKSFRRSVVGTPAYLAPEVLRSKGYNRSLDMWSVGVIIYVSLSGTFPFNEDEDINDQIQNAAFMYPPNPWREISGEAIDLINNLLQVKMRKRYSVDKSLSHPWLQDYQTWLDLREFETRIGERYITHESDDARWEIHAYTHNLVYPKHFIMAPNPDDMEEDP

[3] = target: T2, Serine/threonine-protein kinase D3 (Homo sapiens); settings: at 1 µM
[4] = target: T3, cGMP-dependent protein kinase 1 (Homo sapiens) (UniProt Q13976); settings: at 0.1 µM
T3 sequence (whole entry): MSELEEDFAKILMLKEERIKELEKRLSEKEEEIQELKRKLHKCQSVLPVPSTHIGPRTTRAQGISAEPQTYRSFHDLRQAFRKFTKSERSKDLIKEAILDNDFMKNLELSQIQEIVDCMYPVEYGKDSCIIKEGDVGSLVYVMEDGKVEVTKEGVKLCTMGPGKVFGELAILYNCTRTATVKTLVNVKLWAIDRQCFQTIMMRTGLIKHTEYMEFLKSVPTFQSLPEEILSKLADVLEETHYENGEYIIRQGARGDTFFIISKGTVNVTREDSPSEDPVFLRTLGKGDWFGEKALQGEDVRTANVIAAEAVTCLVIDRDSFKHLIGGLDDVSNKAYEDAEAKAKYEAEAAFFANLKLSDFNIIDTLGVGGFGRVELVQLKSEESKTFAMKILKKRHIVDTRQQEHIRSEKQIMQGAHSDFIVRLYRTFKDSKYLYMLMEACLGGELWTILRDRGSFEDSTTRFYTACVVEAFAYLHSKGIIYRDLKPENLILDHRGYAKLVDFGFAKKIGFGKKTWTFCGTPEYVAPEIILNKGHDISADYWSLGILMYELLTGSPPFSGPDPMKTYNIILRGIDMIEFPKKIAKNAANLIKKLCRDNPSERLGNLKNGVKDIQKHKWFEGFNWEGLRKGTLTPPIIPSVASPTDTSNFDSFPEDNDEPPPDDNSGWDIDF

[5] = target: T3, cGMP-dependent protein kinase 1 (Homo sapiens); settings: at 1 µM
[6] = target: T4, cGMP-dependent protein kinase 2 (Homo sapiens) (UniProt Q13237); settings: at 0.1 µM
T4 sequence (whole entry): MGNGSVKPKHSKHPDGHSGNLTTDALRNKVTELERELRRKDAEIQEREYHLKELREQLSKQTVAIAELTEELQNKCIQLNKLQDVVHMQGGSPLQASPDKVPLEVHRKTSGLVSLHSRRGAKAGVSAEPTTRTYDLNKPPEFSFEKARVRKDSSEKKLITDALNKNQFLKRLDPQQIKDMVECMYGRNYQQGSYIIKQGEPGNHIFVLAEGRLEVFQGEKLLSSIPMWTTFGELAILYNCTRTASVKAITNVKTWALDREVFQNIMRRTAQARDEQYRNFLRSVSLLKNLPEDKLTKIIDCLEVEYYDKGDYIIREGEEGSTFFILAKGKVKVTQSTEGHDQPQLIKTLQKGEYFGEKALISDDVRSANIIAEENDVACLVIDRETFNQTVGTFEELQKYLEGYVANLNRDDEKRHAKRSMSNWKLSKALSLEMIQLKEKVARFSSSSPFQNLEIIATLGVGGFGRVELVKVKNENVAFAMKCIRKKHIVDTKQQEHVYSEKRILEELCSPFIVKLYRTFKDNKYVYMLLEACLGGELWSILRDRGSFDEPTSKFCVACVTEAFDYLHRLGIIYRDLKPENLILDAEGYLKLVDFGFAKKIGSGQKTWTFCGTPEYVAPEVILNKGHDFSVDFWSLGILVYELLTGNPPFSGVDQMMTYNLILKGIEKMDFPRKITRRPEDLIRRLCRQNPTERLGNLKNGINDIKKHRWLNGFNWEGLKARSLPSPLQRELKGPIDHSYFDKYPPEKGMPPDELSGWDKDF

[7] = target: T4, cGMP-dependent protein kinase 2 (Homo sapiens); settings: at 1 µM
[8] = target: T5, cAMP-dependent protein kinase catalytic subunit PRKX (Homo sapiens) (UniProt P51817); settings: at 0.1 µM
T5 sequence (whole entry): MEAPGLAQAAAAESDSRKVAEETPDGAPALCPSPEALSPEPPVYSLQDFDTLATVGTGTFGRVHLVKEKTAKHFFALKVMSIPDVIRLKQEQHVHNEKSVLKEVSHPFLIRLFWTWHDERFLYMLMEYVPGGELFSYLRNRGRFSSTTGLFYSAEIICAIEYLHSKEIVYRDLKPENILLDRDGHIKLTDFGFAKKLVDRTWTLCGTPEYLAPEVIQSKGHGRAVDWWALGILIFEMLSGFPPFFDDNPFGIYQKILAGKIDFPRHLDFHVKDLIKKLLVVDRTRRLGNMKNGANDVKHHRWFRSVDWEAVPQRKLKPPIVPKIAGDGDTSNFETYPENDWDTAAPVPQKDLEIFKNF

[9] = target: T5, cAMP-dependent protein kinase catalytic subunit PRKX (Homo sapiens); settings: at 1 µM
[10] = target: Rho-associated protein kinase 1 (Homo sapiens) (UniProt Q13464); settings: at 0.1 µM;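 also: values are mean percent inhibition of ROCK1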
Sequence of Rho-associated protein kinase 1 (Homo sapiens) (Q13464 2-1354 limits assumed): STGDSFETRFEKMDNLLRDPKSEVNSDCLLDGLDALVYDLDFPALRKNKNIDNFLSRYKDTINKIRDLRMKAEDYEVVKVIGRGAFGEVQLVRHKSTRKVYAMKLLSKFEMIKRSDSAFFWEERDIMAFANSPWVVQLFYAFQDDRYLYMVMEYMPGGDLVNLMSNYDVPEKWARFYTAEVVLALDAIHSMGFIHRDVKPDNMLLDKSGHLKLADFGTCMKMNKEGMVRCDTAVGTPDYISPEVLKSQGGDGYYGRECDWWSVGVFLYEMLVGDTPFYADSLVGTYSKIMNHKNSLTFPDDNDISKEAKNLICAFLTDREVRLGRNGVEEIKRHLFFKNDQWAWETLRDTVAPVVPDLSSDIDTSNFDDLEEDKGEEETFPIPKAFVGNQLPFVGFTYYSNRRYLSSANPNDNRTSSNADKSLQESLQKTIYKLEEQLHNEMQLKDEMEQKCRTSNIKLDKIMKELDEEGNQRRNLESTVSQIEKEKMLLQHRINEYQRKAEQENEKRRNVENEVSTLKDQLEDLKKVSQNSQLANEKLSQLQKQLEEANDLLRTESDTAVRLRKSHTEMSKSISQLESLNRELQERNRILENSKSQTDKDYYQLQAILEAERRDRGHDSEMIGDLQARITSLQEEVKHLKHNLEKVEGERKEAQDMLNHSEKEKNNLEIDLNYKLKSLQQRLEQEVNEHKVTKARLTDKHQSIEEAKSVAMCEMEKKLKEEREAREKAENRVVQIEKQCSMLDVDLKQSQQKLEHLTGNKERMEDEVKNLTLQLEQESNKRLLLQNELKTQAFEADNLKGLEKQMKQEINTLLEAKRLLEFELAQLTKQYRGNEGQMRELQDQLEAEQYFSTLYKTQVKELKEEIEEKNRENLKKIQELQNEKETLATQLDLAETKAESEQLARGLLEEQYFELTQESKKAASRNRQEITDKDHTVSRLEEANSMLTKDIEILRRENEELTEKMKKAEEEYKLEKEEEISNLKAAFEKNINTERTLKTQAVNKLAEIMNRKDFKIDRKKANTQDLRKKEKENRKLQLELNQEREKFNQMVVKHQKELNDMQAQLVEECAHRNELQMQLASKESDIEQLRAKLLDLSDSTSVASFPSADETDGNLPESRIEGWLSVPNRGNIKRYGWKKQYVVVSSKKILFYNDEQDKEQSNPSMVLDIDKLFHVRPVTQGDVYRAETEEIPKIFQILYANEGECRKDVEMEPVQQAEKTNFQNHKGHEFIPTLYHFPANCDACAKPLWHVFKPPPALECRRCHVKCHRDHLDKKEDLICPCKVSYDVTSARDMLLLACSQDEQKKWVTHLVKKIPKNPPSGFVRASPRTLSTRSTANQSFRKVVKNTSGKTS

| SMILES | inhibition [1] [%] | inhibition [2] [%] | inhibition [3] [%] | inhibition [4] [%] | inhibition [5] [%] | inhibition [6] [%] | inhibition [7] [%] | inhibition [8] [%] | inhibition [9] [%] | inhibition [10] [%] |
| --- | --- | --- | --- | --- | --- | --- | --- | --- | --- | --- |
| Cc1cccc2c1NC(=O)/C2=N\Nc1ccc(S(N)(=O)=O)cc1 | 3.1 | 3.5 | 3.85 | 0.72 | 2.94 | 3.15 | 3.38 | 1.15 | 2.2 | 1.31 |
| CN(C)CCOc1ccc(-c2nc(-c3ccncc3)c(-c3ccc4c(c3)CC/C4=N\O)[nH]2)cc1 | 6.37 | 3.58 | 5.44 | 2.17 | 6.12 | 2.69 | 12.3 | 1.16 | 1.33 | 0.51 |
| COc1cccc(-c2c[nH]c3c(N/N=C/c4ccncc4)ncnc23)c1 | 5.96 | 1.85 | 5.38 | 2.91 | 4.69 | 1.71 | 8.58 | 1.13 | -0.16 | 1.94 |
| Cc1cccc(Nc2ncc(-c3ccccc3)o2)c1 | 3.61 | 2.84 | 4.5 | 5.35 | 11.3 | 6.06 | 10.7 | 11.3 | 12 | 1.64 |
| CS(=O)(=O)CCNCc1ccc(-c2ccc3ncnc(Nc4ccc(OCc5ccccc5)c(C(F)(F)F)c4)c3c2)o1 | 2.47 | 4.3 | 4.39 | 2.93 | 0.85 | 1.82 | 0.3 | 2.36 | 2.08 | 10.3 |
| COc1cc(N2CCN(C(C)C)CC2)ccc1Nc1nc(Nc2ccc(F)cc2C(N)=O)c2cc[nH]c2n1 | 83.9 | 38.8 | 79.8 | 11.5 | 55 | 6 | 25.4 | 5.37 | 5.35 | 1.79 |
| Fc1ccc(-c2cc(-c3c[nH]nc3-c3ccccn3)ccn2)cc1 | 32.4 | 6.2 | 20.5 | 1.49 | 4.77 | 1.37 | 2.9 | 1.98 | 5.03 | -0.11 |
| Nc1nc(-c2ccc(F)cc2)c(-c2ccc3ncccc3n2)s1 | 51.9 | 8.64 | 41.8 | 0.69 | 4.97 | 2.78 | 4.3 | 2.61 | 3.14 | 0.86 |
| COc1cc2c(cc1Nc1nc(Nc3ccsc3C(N)=O)c3cc[nH]c3n1)N(C(=O)CN(C)C)CCC2(C)C | 75.7 | 19.8 | 75.7 | 3.61 | 8.75 | 4.41 | 9.54 | 2.19 | 6.05 | 25 |
| Fc1ccc(-c2nn3ncccc3c2-c2ccnc(Nc3ccc4c(c3)OCCO4)n2)cc1 | 52.1 | 8 | 48.4 | 2.53 | 4.25 | 2.03 | 3.43 | 0.43 | 0.09 | -0.74 |
| COc1ccc2c(-c3ccnc(Nc4cccc(OC(F)(F)F)c4)n3)cnn2n1 | 5.35 | 3.53 | 5.76 | 2.98 | 14.2 | 1.96 | 7.99 | 2.02 | 3.71 | 1.01 |
| COc1cc(Nc2nccc(Nc3ccc4c(C)n[nH]c4c3)n2)cc(OC)c1OC | 2.94 | 1.3 | 2.54 | 3.29 | 3.61 | 2.12 | 2.71 | 0.71 | -0.26 | 2.06 |
| O=S(=O)(CCNCc1ccc(-c2ccc3ncnc(Nc4ccc(OCc5cccc(F)c5)c(Cl)c4)c3c2)o1)c1ccccc1 | 4.53 | 5.12 | 5.2 | 4.89 | 3.93 | 3.34 | 3.34 | 2.74 | 2.77 | 2.37 |
| N#Cc1c(NC(=O)c2ccc(F)cc2)sc2c1CCCC2 | 2.16 | 1.7 | 1.92 | 0.21 | 1.54 | -0.45 | 3.35 | 0.52 | 1.79 | 0.43 |
| CCN1CCC(CC(=O)Nc2n[nH]c3nnc(-c4cccc(F)c4F)cc23)CC1 | 2.99 | 1.54 | 2.01 | 1.07 | 0.47 | 1.64 | 2.03 | 0.36 | 0.65 | 0.26 |
| CS(=O)(=O)CCNCc1coc(-c2ccc3ncnc(Nc4ccc(OCc5ccccc5)cc4)c3c2)c1 | 2.1 | 2.3 | 3.06 | 1.72 | 3.25 | 1.73 | 3.41 | 1.12 | 0.96 | 0.65 |
| COc1ccc(-c2cc(-c3c[nH]nc3-c3ccccn3)ccn2)cc1 | 44.8 | 7.96 | 27.2 | 1.9 | 5.45 | 3.27 | 4.61 | 2.8 | 6.17 | 1.04 |
